# The whole screen tested about 44,000 sequences, of which about 4,100 (9.3%) were called active. No stated cut-off is given here; in the data, active = GI50 up to about 1.1 µM and inactive = higher. The full list was thinned out, with actives kept by preference. Potency and affinity values are given separately.
# Test system: MDA-MB-435
row,Substance,GI50
1,"[Bis(aminomethyl)tetramethylenesilane]dichloropaltinum(II), CHEMBL2146205",3.51 µM
2,"[Bis(aminomethyl)tetramethylenesilane]tetrachloropaltinum(IV), CHEMBL2146189",9.02 µM
3,"CISPLATIN, CHEMBL11359",5.96 µM
4,"[Bis(aminomethyl)pentamethylenesilane]tetrachloropaltinum(IV), CHEMBL2146204",0.438 µM
5,"[Bis(aminomethyl)pentamethylenesilane]dichloropaltinum(II), CHEMBL2146202",1.31 µM
6,"[Bis(aminomethyl)dimethylsilane]tetrachloroplatinum(IV), CHEMBL2146190",13.9 µM
